In PubChem BioAssay AID1159580 (chemical genetic matrix, 2015):
Screen size: about 5,500 compounds; about 2,000 (36%) were called active. Not shown: some 18% with an inconclusive outcome. No stated cut-off is given here; in the data, active means normalized growth mostly below about 0.91 (no sharp cut-off); inconclusive means no clear call, values can overlap the other calls; inactive means mostly above about 0.92. The list shows a part of the results.

Experiment: chemical genetic growth profiling, strain panel (AID 1159580);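 further: tested at 20 µM; growth read once vehicle control cultures reached saturation at 30 °C; 1 = growth at the plate median or of vehicle wells; lower values mean less growth of the strain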
Conditions: S. cerevisiae deletion strains, growth OD
[1] = locus YHR030C, strain SLT2, active compounds read low

Measured: normalized growth

Cc1cc(C)cc(N2C(=O)CC(Sc3ccccc3C(=O)O)C2=O)c1 (configuration not stated)
inactive: locus YAL013W, strain DEP1, active compounds read low 0.955 | locus YBR229C, strain ROT2, active compounds read low 0.987 | locus YDL101C, strain DUN1, active compounds read low 0.953 | locus YDR150W, strain NUM1, active compounds read low 0.945 | locus YEL061C, strain CIN8, active compounds read low 0.961 | locus YGR078C, strain PAC10, active compounds read low 1 | locus YHR087W, strain rtc3, active compounds read low 0.987 | locus YJR075W, strain HOC1, active compounds read low 1.01 | locus YLR058C, strain SHM2 (second series), active compounds read low 0.995 | locus YMR219W, strain ESC1, active compounds read low 0.996 | locus YMR263W, strain SAP30, active compounds read low 0.928 | locus YNL322C, strain KRE1, active compounds read low 1 | locus YPL055C, strain LGE1, active compounds read low 0.876
active: locus YDL134C, strain PPH21, active compounds read low 0.773 | [1] 0.668 | locus YJL187C, strain SWE1, active compounds read low 0.894 | locus YJR043C, strain POL32, active compounds read low 0.789 | locus YKL190W, strain CNB1, active compounds read low 0.771 | locus YLR039C, strain RIC1, active compounds read low 0.109 | locus YLR085C, strain ARP6, active compounds read low 0.619 | locus YLR262C, strain YPT6, active compounds read low 0.12 | locus YML094W, strain GIM5, active compounds read low 0.849 | locus YNL153C, strain GIM3, active compounds read low 0.876 | locus YNL298W, strain CLA4 (second series), active compounds read low 0.711 | locus YNR030W, strain Alg12, active compounds read low 0.078 | locus YOL006C, strain TOP1, active compounds read low 0.27 | locus YPL241C, strain CIN2, active compounds read low 0.0797 | locus YPR135W, strain CTF4, active compounds read low 0.222

CN(C)C(=N)N=C(N)N
inactive: locus YAL021C, strain ccr4, active compounds read low 1.01 | locus YAL026C, strain drs2, active compounds read low 1.02 | locus YAL030W, strain snc1, active compounds read low 0.997 | locus YBL061C, strain skt5, active compounds read low 1.03 | locus YBR009C, strain hhf1, active compounds read low 0.966 | locus YBR023C, strain chs3, active compounds read low 1.02 | locus YBR171W, strain sec66, active compounds read low 1.01 | locus YBR231C, strain swc5, active compounds read low 0.997 | locus YBR279W, strain paf1, active compounds read low 1.03 | locus YCL011C, strain gbp2, active compounds read low 1.01 | locus YCL016C, strain dcc1, active compounds read low 1.04 | locus YCL061C, strain MRC1, active compounds read low 0.995 | locus YCL069W, strain vba3, active compounds read low 1 | locus YCR088W, strain abp1, active compounds read low 1.01 | locus YDL005C, strain med2, active compounds read low 1.02 | locus YDL040C, strain nat1, active compounds read low 1 | locus YDR001C, strain nth1, active compounds read low 1 | locus YDR069C, strain doa4, active compounds read low 0.984 | locus YDR137W, strain rgp1, active compounds read low 1.05 | locus YDR159W, strain sac3, active compounds read low 0.893 | locus YDR195W, strain ref2 1.02 | locus YDR297W, strain sur2, active compounds read low 0.998 | locus YDR334W, strain swr1, active compounds read low 0.998 | locus YDR335W, strain msn5, active compounds read low 1.03 | locus YDR392W, strain spt3, active compounds read low 0.858 | locus YEL003W, strain gim4, active compounds read low 0.985 | locus YEL037C, strain rad23, active compounds read low 1.01 | locus YEL061C, strain CIN8 (second series), active compounds read low 1 | locus YER015W, strain faa2, active compounds read low 1.01 | locus YER016W, strain bim1, active compounds read low 1.02 | locus YER111C, strain swi4, active compounds read low 1.03 | locus YER155C, strain BEM2 (second series), active compounds read low 0.867 | locus YFR010W, strain ubp6, active compounds read low 0.978 | locus YGL167C, strain pmr1, active compounds read low 0.999 | locus YGL173C, strain kem1, active compounds read low 0.993 | locus YGL227W, strain vid30, active compounds read low 0.996 | locus YGL240W, strain doc1, active compounds read low 0.996 | locus YGL253W, strain hxk2, active compounds read low 1.04 | locus YHR013C, strain ard1, active compounds read low 1.01 | locus YHR027C, strain rpn1, active compounds read low 0.986 | [1] 1.02 | locus YHR079C, strain IRE1, active compounds read low 0.977 | locus YHR142W, strain chs7, active compounds read low 1.02 | locus YJL092W, strain hpr5, active compounds read low 0.997 | locus YJL095W, strain BCK1 (second series), active compounds read low 1.01 | locus YJL095W, strain BCK1, active compounds read low 0.987 | locus YJL115W, strain asf1, active compounds read low 1.01 | locus YJL129C, strain trk1, active compounds read low 1 | locus YJL154C, strain vps35, active compounds read low 1 | locus YJL164C, strain tpk1, active compounds read low 0.969 | locus YJL166W, strain qcr8, active compounds read low 0.982 | locus YJR066W, strain TOR1, active compounds read low 0.952 | locus YKL160W, strain elf1, active compounds read low 1.04 | locus YKR026C, strain gcn3, active compounds read low 1 | locus YKR091W, strain srl3, active compounds read low 0.998 | locus YLL001W, strain dnm1, active compounds read low 0.98 | locus YLL026W, active compounds read low 1 | locus YLL041C, strain sdh2, active compounds read low 0.998 | locus YLR027C, strain aat2, active compounds read low 0.991 | locus YLR113W, strain HOG1, active compounds read low 0.954 | locus YLR221C, strain rsa3, active compounds read low 0.963 | locus YLR258W, strain gsy2, active compounds read low 1.03 | locus YLR262C, strain YPT6 (second series), active compounds read low 0.987 | locus YLR320W, strain mms22, active compounds read low 0.93 | locus YLR342W, strain FKS1, active compounds read low 0.996 | locus YLR357W, strain rsc2, active compounds read low 1 | locus YLR370C, strain arc18, active compounds read low 1.01 | locus YLR384C, strain iki3, active compounds read low 0.99 | locus YML120C, strain ndi1, active compounds read low 0.992 | locus YMR058W, strain fet3, active compounds read low 1 | locus YMR125W, strain sto1, active compounds read low 1.01 | locus YMR129W, active compounds read low 0.992 | locus YMR205C, strain PFK2, active compounds read low 0.985 | locus YMR231W, strain pep5, active compounds read low 1 | locus YNL071W, strain lat1, active compounds read low 0.995 | locus YNL183C, strain NPR1, active compounds read low 0.923 | locus YNL209W, strain ssb2, active compounds read low 1.02 | locus YNL248C, strain rpa49, active compounds read low 1.02 | locus YNL322C, strain KRE1 (second series), active compounds read low 1.02 | locus YNR049C, strain mso1, active compounds read low 0.992 | locus YOR001W, strain rrp6, active compounds read low 0.948 | locus YOR070C, strain gyp1, active compounds read low 1.01 | locus YOR080W, strain dia2, active compounds read low 1 | locus YOR083W, strain WHI5, active compounds read low 0.975 | locus YOR106W, strain vam3, active compounds read low 1.02 | locus YOR231W, strain MKK1, active compounds read low 0.99 | locus YOR265W, strain rbl2, active compounds read low 1.01 | locus YOR270C, strain vph1, active compounds read low 0.929 | locus YOR290C, strain snf2, active compounds read low 1.05 | locus YPL051W, strain arl3, active compounds read low 1.05 | locus YPL078C, strain atp4, active compounds read low 1.05 | locus YPL106C, strain sse1, active compounds read low 1.09 | locus YPL240C, strain hsp82, active compounds read low 1 | locus YPL256C, strain CLN2, active compounds read low 0.961
